Screening data (PubChem)
Sampled rows, rich in hits. Any-hit rate of the full collection: about 12%.
Pf growth 48h: P. falciparum growth inhibition at 48 hours (one generation); P. falciparum luciferase growth in erythrocytes, 48 h; Potency, µM (top dose mostly 28.7 µM), for the others: at the highest dose activity change, negative = inhibition, most hits filed as inhibitors; 310,000 compounds, 5.9% hits; further: on the % scale 0 is the no-effect control and ±100 the full control effect
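Here the parasites carry a stable luciferase gene and grow inside erythrocytes in Albumax-based RPMI medium with compound for one erythrocytic cycle. Activity is scored as loss of luminescent signal.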
Sm TGR inh: blocks Schistosoma mansoni thioredoxin glutathione reductase. Potency, µM (doses to about 114 µM), inactives show at the top dose activity change, negative = inhibition, most hits filed as inhibitors. purified TGR, DTNB reduction, TNB absorbance 405 nm. 360,000 compounds, 3% hits. Q962Y6; further: on the % scale 0 is the no-effect control and ±100 the full control effect; nearly all actives have a fitted effect of over 60% in size
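TGR 20 nM + NADPH 100 uM (dispensed conc.), cpd preinc 15 min RT; start with NADPH (500 uM addition) then DTNB (15 mM addition). Kinetic TNB absorbance, 405 nm filter. Four-parameter Hill fit across titration.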
SARS PLP yeast: inhibitors of SARS-CoV papain-like protease in yeast; Potency, µM (series often up to 32.9 µM), for inactives: at the top dose activity, positive = growth rescue, usual class: activators; 330,000 compounds, 0.19% hits; S. cerevisiae expressing SARS-CoV PLpro, growth rescue; calls by dose curve; further: 0% is about no effect; nearly all actives have a fitted effect of over 55% in size
Pf growth 96h: inhibits malaria parasite growth, 96 h; 320,000 compounds, 6.9% hits; Potency, µM (titrated, usually from 28.7 µM), for the others: top-dose activity change, negative = inhibition, most hits filed as inhibitors; P. falciparum luciferase reporter growth, 96 h; further: on the % scale 0 is the no-effect control and ±100 the full control effect
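P. falciparum expressing integrated firefly luciferase grown in erythrocytes (2% hematocrit, 0.05% parasitemia final) with compounds for 96 hours at 37 C, 5% CO2. Growth inhibition read as loss of luminescence after adding luciferase detection reagent.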
An asterisk follows results filed as active; ? = inconclusive; . = no result shown; [ ] = another dose, or the depositor's remark. Unless noted, the call rests on the fitted dose curve; in most records, active means well fitted curve in the direction sought with a large enough effect; inconclusive means small, poorly fitted or top-dose-only effect, or another doubt; inactive means no such curve, though single readings can be large; an effect the other way counts as inactive or inconclusive. Potency means the concentration at half of the fitted maximal effect.

SMILES	Pf growth 48h	Sm TGR inh	SARS PLP yeast	Pf growth 96h
COc1cccc(N2C(C(C)=O)=NN(c3ccccc3)C2c2ccc(N3CCOCC3)cc2)c1 (stereo not drawn)	13.1µM*	0.8%	-28.3%	?
Cc1nc2ncnn2c(N2CCN(C(c3ccccc3)c3ccccc3)CC2)c1C	?	?	.	0.37µM*
CCOC(=O)c1c(C)[nH]c(C)c1S(=O)(=O)N(C)CC(=O)Nc1ccccc1	-3.9%	1.7%	7.8%	?
NNC(=O)Cn1cnc2ccccc21	0.0%	0.4%	-4.6%	15.1%
CC(=O)N1CCN(c2ccnc3cc(Cl)ccc23)CC1	?	-4.5%	-0.9%	11.7µM*
COCC(=O)Nc1ccc(N2CCOCC2)c(S(=O)(=O)Nc2ccccc2OC)c1	.	.	2.5%	.
COc1ccc(CN(C)C(=O)c2cc(S(=O)(=O)N3CCOCC3)ccc2N2CCCC2)cc1	9.28µM*	-26.5%	.	?
COC(=O)C1=CN(Cc2ccccc2)C=C(C(=O)OC)C1c1cc(F)ccc1F	7.38µM*	7.4%	-2.9%	7.38µM*
CCN(CC)c1ccc(S(=O)(=O)N2CCOCC2)cc1NC(=O)CSC(=S)N1CCCC1	?	-5.5%	9.0%	10.4µM*
CCOC(=O)c1cccc(N2CC3CNC(=O)C2(C(=O)OC)N3C)c1 (stereo not drawn)	.	.	-2.4%	.
Cc1ccc2c(c1)cc(C(=O)NCc1ccccc1C)n2C	.	-4.8%	.	.
O=c1cc(CN2CCN(c3ccccc3)CC2)c2c(ccc3ccccc32)o1	13.1µM*	-22.1%	-0.5%	10.4µM*
CC1(C)CC(=O)C=C(NCCN2CCN(C(=O)Nc3ccccc3)CC2)C1	-24.2%	-12.1%	0.1%	.
COc1ccc(C(C(=O)NC2CCCC2)N(CCO)C(=O)Cn2nnc(-c3ccc(C)o3)n2)cc1OC (stereo not drawn)	6.0%	-1.5%	2.0%	?
COc1nc(C)cc(C)c1S(=O)(=O)c1ccccc1	?	14.5%	-0.9%	4.7%
CC(C)CN1C(=O)NC(NC(=O)c2cccs2)(C(F)(F)F)C1=O (stereo not drawn)	2.33µM*	7.2%	-5.3%	15.4%
COc1ccc(-c2nc3sc(CCNC(=O)C(=O)Nc4c(C)cccc4C)c(C)n3n2)cc1	.	18.3%	.	.
CCOC(=O)Cn1nnnc1CN(Cc1ccc(OC)cc1)Cc1cc2cc(CC)ccc2[nH]c1=O	.	2.0%	?	?
O=C(COc1cccc2cccnc12)Nc1nccs1	126.6%	0.7%	5.8%	58.1%
CSc1ccc(CCNC(=O)C(C)n2c(C)c3cnn(-c4ccccc4)c(=O)c3c2C)cc1 (stereo not drawn)	.	1.3%	.	.
CN1C(=O)NC(=O)/C(=C/c2ccc([N+](=O)[O-])s2)C1=O	?	8.91µM*	-6.7%	-29.2%
CN(Cc1ccon1)C(=O)CC1C(=O)NCCN1Cc1ccc(Cl)c(F)c1 (stereo not drawn)	-1.4%	35.5µM*	0.9%	8.4%
Cc1nn(Cc2cccc(F)c2)c(C)c1NC(=O)c1ccc(COc2ccccc2Cl)cc1	13.1µM*	15.7%	1.2%	.
CCOc1ccccc1OCCCC(=O)N1CCN(S(=O)(=O)c2ccc(C)cc2C)CC1	?	-2.8%	-4.9%	10.4µM*
CC(NC(=O)c1cccs1)C(S)c1ccccc1 (stereo not drawn)	-10.7%	-0.1%	-0.5%	?
SMILES	Pf growth 48h	Sm TGR inh	SARS PLP yeast	Pf growth 96h
COc1ccc2c(c1)N(C(=O)CN1C(=O)C3CCCCC3C1=O)C(C)(C)C=C2C (stereo not drawn)	11.7µM*	1.4%	16.4%	12.3%
CCc1ccccc1NC(=O)CSc1nnc(-c2cc(OC)c(OC)c(OC)c2)o1	.	-2.7%	.	.
O=C(CNS(=O)(=O)c1cccc(F)c1)OCC(=O)N1CCCC1=O	23.1%	-2.3%	-1.2%	7.6%
CCOc1cc(CNCCO)cc(Br)c1OCc1ccc(Cl)cc1Cl	8.28µM*	39.5%	-5.7%	-21.4%
CCn1cc(C(=O)N2CCN(c3cccc(Cl)c3)CC2)c(=O)c2cc(S(=O)(=O)N3CCC(C)CC3)ccc21	.	-2.9%	.	.
COC(=O)c1ccc(/C=C/c2c(-c3ccsc3)oc3ccc(N4CCOCC4)cc23)cc1	?	-22.9%	3.7%	13.1µM*
COc1cccc(/C=N/NC(=O)c2ccc(N3CCCC3=O)cc2)c1	?	-10.8%	1.2%	-1.4%
Cc1cccc(C(=O)N2c3ncnn3C3(CCCCC3)[C@@H]3CCCC[C@@H]32)c1	.	5.1%	.	.
CCOc1cccc(-c2nn3c(-c4cc(C)[nH]n4)nnc3s2)c1	?	0.0%	-6.1%	1.65µM*
Cc1c(C(c2ccccc2)c2c(C)n(C)n(-c3ccccc3)c2=O)c(=O)n(-c2ccccc2)n1C	16.8%	-15.8%	-4.9%	?
CCCN(CC(=O)Nc1ccccc1OC)C(=O)C1=COCCO1	9.1%	4.7%	-1.0%	6.1%
CCOC(=O)[C@H]1[C@H]2COc3ccc(OC)cc3[C@@H]2N2C(=O)CN(Cc3ccc(OC)cc3)C(=O)[C@@]12C	6.57µM*	50.1µM*	?	?
CCc1ccc(OC)c(-c2csc(N)n2)c1	19.0%	1.4%	-5.8%	11.7µM*
NS(=O)(=O)c1ccc(-c2ccc(C=C3C(=O)NC(=O)NC3=O)o2)cc1	57.6%	?	.	63.6%
COc1ccc(S(=O)(=O)N2CCCCCC2)cc1NC(=O)CCCOc1ccccc1	9.28µM*	-7.5%	-3.9%	?
CCOC(=O)c1ccc(NC(=S)NNC(=O)c2cc(-c3cccnc3)nc3ccccc23)cc1	4.15µM*	-20.2%	3.4%	66.1%
Cc1ccc(NC(=O)CCS(=O)(=O)c2ccc(Br)cc2)nc1	9.9%	15.8µM*	16.3%	?
COc1ccccc1C1CN=NC12CCCc1ccccc1C2=O (stereo not drawn)	9.28µM*	16.0%	-4.3%	16.5µM*
Oc1ccccc1-c1nc2ccccc2nc1-c1ccccc1	14.7µM*	-7.6%	-0.6%	?
COc1ccc2c(CC(=O)Nc3cccc(S(=O)(=O)N4CCOCC4)c3)coc2c1	?	5.2%	-5.6%	2.33µM*
COc1ccc(C2N(c3cc(C)on3)C(=O)C3CCCN32)cc1OC (stereo not drawn)	8.6%	8.3%	?	?
CCCNC(=O)CN1C(=O)CSc2ccc(S(=O)(=O)N3CCC(C)CC3)cc21	.	4.1%	.	.
COC(=O)C1=CN(C(C)c2ccccc2)C=C(C(=O)OC)C1c1cc(OC)c(OC)c(OC)c1 (stereo not drawn)	1.47µM*	11.5%	0.3%	33.3%
CN(CC(=O)Nc1ccccc1Cl)CC(=O)Nc1cccc2ccccc12	.	.	-6.6%	.
COc1ccc2c(=O)c3c(=O)n(Cc4ccco4)c(-c4ccccc4)nc3oc2c1	11.7µM*	31.6µM*	-1.3%	.
O=C(Cc1ccccc1)Nc1cc(C(=O)c2ccccc2)ccc1N1CCOCC1	.	-5.8%	-10.8%	5.22µM*
O=C(CCc1ccccc1)Nc1ccc(S(=O)(=O)N2CCCC2)cc1	?	13.7%	1.0%	8.28µM*
COc1ccc(NC(=O)CCc2nnc3ccc(N4CCC(C)CC4)nn23)cc1OC	-1.4%	-1.9%	-2.4%	4.15µM*
O=S1(=O)N[C@H](c2ccccc2)C[C@H](c2ccc(C(F)(F)F)cc2)O1	33.8%	-0.7%	-0.4%	-23.2%
